Assay results from PubChem BioAssay (NCATS).
Inconclusive results are not listed. Calls of active or inactive are those of the source. Calls come from the whole dose curve; as a rule, active = well fitted curve in the direction sought with a large enough effect; inconclusive = small, poorly fitted or top-dose-only effect, or another doubt; inactive = no such curve, though single readings can be large; an effect the other way counts as inactive or inconclusive.

What was measured:
[1] = target: Glutathione peroxidase 1 (Homo sapiens) (UniProt P07203); assay: Primary qHTS Assay for Inhibitors of Recombinant Selenoprotein Glutathione Peroxidase 1 (GPX1) (AID 1845191); note: nearly all actives have a fitted effect of over 65% in size
Summary of the method: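 10 nM GPX1 + cpd, 30 min RT; start w/ 1 mM GSH, 0.5 mM cumene hydroperoxide, 0.5 mM NADPH, 100 nM GR, 0.01% BSA; buffer 50 mM Tris-HCl pH 7.5, 2 mM EDTA, 150 mM NaCl; Fl 340/450, 0 & 15 min.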

[2] = target: Phospholipid hydroperoxide glutathione peroxidase GPX4 (Homo sapiens) (UniProt P36969); assay: Primary qHTS Assay for Inhibitors of Recombinant Selenoprotein Glutathione Peroxidase 4 (GPX4) (AID 1845192); note: nearly all actives have a fitted effect of over 65% in size
Summary of the method: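 NADPH consumption, followed by fluorescence at 340/450 nm between 0 and 15 min, reports GPX4 activity via coupled glutathione reductase (100 nM). Enzyme 200 nM was pre-exposed to compound 30 min; 0.5 mM cumene hydroperoxide and 1 mM GSH served as substrates.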

[3] = target: Luciferin 4-monooxygenase (Photinus pyralis) (UniProt P08659); assay: Primary firefly luciferase (FLuc) qHTS assay for identification of artifact compounds. (AID 1845220); note: nearly all actives have a fitted effect of over 60% in size
Summary of the method: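 FLuc 10 nM; luciferin 10 uM; ATP 10 uM; Tris-acetate pH 7.6, Mg-acetate 10 mM; 15 min RT preincubation; 5 min reaction; luminescence.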

[4] = Primary fluorescence-based thiol-reactive (MSTI) qHTS assay for identification of artifact compounds. (AID 1845221);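 note: series mostly up to about 54 µM; thiol-reactive compounds lower the probe fluorescence signal; nearly all actives have a fitted effect of over 65% in size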
Summary of the method: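 Reactivity toward the thiol probe MSTI (4 uM) is scored by fluorescence at Ex/Em 525/598 nm after 1 h at room temperature. Acetyl-MSTI and MSTI define the activity scale.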

[5] = system: Nanoluciferase (engineered Oplophorus gracilirostris luciferase); assay: Primary Nanoluciferase (NLuc) qHTS assay for identification of artifact compounds. (AID 1845222);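 note: NLuc secreted into diluted conditioned medium of S16 cells; series mostly up to about 54 µM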
Summary of the method: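 NLuc from S16 cell medium (1:55) plus test compounds, 15 min, room temperature. Luminescence after Nano-Glo (1:100) addition, 5 min.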

[6] = Primary redox qHTS assay for identification of artifact compounds. (AID 1845223)
Summary of the method: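 Amplex Red (25 uM) and HRP (250 mU/mL) in HBSS, with compounds for 15 min, then 250 uM DTT for 30 min, room temperature, dark. Fluorescence 525/598 nm read; normalized to DMSO and 10 uM DA3003; Hill fit.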

Measured: Potency

Sequence of Phospholipid hydroperoxide glutathione peroxidase GPX4 (Homo sapiens) (P36969 whole entry, looked up): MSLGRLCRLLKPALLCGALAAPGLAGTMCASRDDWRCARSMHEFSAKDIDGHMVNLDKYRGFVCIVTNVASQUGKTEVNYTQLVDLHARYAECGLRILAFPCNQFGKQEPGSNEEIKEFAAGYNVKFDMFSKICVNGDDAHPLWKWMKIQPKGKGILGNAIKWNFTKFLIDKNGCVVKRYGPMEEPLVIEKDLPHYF
Sequence of Glutathione peroxidase 1 (Homo sapiens) (P07203 whole entry, looked up): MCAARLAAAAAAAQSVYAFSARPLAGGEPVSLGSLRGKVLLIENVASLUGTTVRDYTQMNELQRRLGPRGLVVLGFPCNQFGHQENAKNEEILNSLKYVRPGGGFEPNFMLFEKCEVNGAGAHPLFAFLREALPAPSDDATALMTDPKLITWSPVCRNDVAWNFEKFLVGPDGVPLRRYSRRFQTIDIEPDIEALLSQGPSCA

C=C1CC2[C@@]3(C)C=CC(=O)C(C)(C)C3=C(O)C(=O)[C@@]2(C)C2(C(=O)OC)C(=O)C(C)OC(=O)[C@@]12C (stereo partly specified)
inactive: all assays above

CC(=O)NC(C)c1cnc(-c2cnc(Oc3ccc(OC(C)C)cc3)s2)s1 (stereo unspecified)
inactive: all assays above

Cc1nc(C#Cc2ccnc(Cl)c2)c(C)n1-c1ccc(OC(F)(F)F)cc1
inactive: all assays above

C[C@H]1[C@H](/C=C/c2ccc(-c3ccccc3C#N)cn2)[C@@H]2[C@@H](C)OC(=O)[C@@H]2C[C@@H]1C
inactive: all assays above

CCCCNc1ncc2c(-c3ccc(S(=O)(=O)N4CCOCC4)cc3)nn(C3CCC(O)CC3)c2n1 (stereo unspecified)
inactive: all assays above

CN(c1ccc(NC(=O)Nc2ccccc2)cc1)S(=O)(=O)c1cnn(-c2ccc(F)cc2)c1
inactive: all assays above

COc1ccc(S(=O)(=O)N2CCC[C@H]2C(=O)Nc2cc(C)cc(C)c2)cc1
inactive: all assays above

CC(C)(O)C1CC(=O)C2(C)C(CCC3(C)C(c4ccoc4)OC(=O)C4OC432)C12CCC(=O)OC2 (stereo unspecified)
inactive: all assays above

O=C(NCCCc1ccccc1)C1CCC(CNS(=O)(=O)c2cccc3nsnc23)CC1 (stereo unspecified)
inactive: all assays above

COC(CCc1ccc(O)cc1)CC(=O)CCc1ccc(O)cc1 (stereo unspecified)
inactive: all assays above

CC(=O)OCC(=O)[C@@]12O[C@@H]1C[C@H]1[C@@H]3CC=C4C[C@@H](O)CC[C@]4(C)[C@H]3CC[C@@]12C
inactive: all assays above

CCCCCCCCn1cc(CN(CC)CC)c2cc(-c3cnc(N)nc3)ccc21
inactive: all assays above

Cc1ccc(S(=O)(=O)NCc2ccc(C(=O)NCCN(Cc3ccccc3)C(C)C)cc2)cc1
inactive: all assays above

Cc1cc(-c2nc(-c3ccc(OC(F)(F)F)cc3)no2)nn1Cc1ccnc(N2CCN(C3CC3)CC2)c1
inactive: all assays above

Cc1cn2cc(C(=O)N(C)CCO)cc(NC3CCOc4cccc(C)c43)c2n1 (stereo unspecified)
inactive: all assays above

C=C1C(=O)O[C@@H]2C[C@@]3(C)C[C@@H](O)C[C@H](C)C3=C[C@H]12
inactive: all assays above

COc1cc(C(C)C)c(Oc2cnc(N)nc2N)cc1I
inactive: all assays above

C/C=C(\C)C(=O)O[C@@H]1[C@@H](C)[C@]2(O)[C@@H]3C=C(C)C(=O)[C@H]3CC(CO)=C[C@H]2C2C(C)(C)[C@@]21OC(=O)C(C)CC (stereo partly specified)
inactive: all assays above

C=C(C)C(=O)O[C@H]1[C@H]2C(=C)C(=O)O[C@@H]2C[C@@H](C)[C@@H]2O[C@@H]2C(=O)[C@](C)(O)[C@@H]1OC(=O)C(=C)C
inactive: all assays above

CC(=O)NCc1cccc(OC[C@@H](O)CNCCc2ccc(NS(=O)(=O)c3ccccc3)cc2)c1
inactive: all assays above

CC(=O)OC(C)(C)/C=C/C(=O)[C@](C)(O)[C@H]1C(O)C[C@@]2(C)[C@@H]3CC=C4[C@@H](C=C(O[C@@H]5O[C@H](CO)[C@@H](O)[C@H](O)[C@H]5O)C(=O)C4(C)C)[C@]3(C)C(=O)C[C@]12C (stereo partly specified)
inactive: all assays above
